TDP1 cell CPT – growth inhibition of DT40 Tdp1-/-;hTDP1 cells with camptothecin (screen for TDP1 inhibitors). chicken DT40 Tdp1-/-;hTDP1 cells + 20 nM CPT, ATP luminescence, 48 h. Potency, µM (doses to about 46.2 µM), hits mostly inhibitors. 420,000 tested, 12% active. AID 686979; also: nearly all actives have a fitted effect of over 55% in size
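Chicken DT40 Tdp1-/- cells complemented with human TDP1, 400 cells/well, exposed to compounds plus 20 nM camptothecin for at least 48 h at 37 C; viability read as ATP content by CellTiter-Glo luminescence.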
HT1080 IDH1KD tx – toxicity to HT-1080 IDH1 knockdown cells (counter line). HT-1080 IDH1 knockdown viability, ATP luminescence, 48 h. Potency, µM (highest dose often 46.1 µM), most hits filed as cytotoxic. 360,000 tested, 2% active. AID 686971
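IDH1KD HT-1080 cells, 750/well, RPMI + 5% FBS; compound pinned after 2 h settling; 48 h, 37 °C; CellTiter-Glo luminescence; % activity normalised to DMSO and no-cell wells; curves fitted, classed by r2 and efficacy.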
TDP1 cell noCPT – qHTS for Inhibitors of human tyrosyl-DNA phosphodiesterase 1 (TDP1): qHTS in cells in absence of CPT. AID 686978, 2013. 420,000 tested, 15% active. Potency, µM (highest dose often 46.2 µM), usual class: inhibitors. DT40 Tdp1-/- hTDP1 cells, no CPT, ATP luminescence, 48 h; also: nearly all actives have a fitted effect of over 55% in size
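A cellular qHTS used chicken DT40 cells lacking endogenous Tdp1 but carrying stably transfected human TDP1. Compounds were applied without camptothecin, and cell growth kinetics were judged by ATP-dependent luminescence after ≥48 hr.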
HepG2 tox-1 – kills HepG2 cells in TGF-b inhibitor counter-screen. Potency, µM (titrated, usually from 46.1 µM), most hits filed as cytotoxic. HepG2 CAGA-GFP viability, ATP luminescence, 18 h. 410,000 tested, 0.76% active. AID 588856
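HepG2 CAGA-GFP cells (1000/well, DMEM with 1% FBS) received compound, then TGF-beta at 500 pg/mL final, and were incubated 18 hours at 37 degrees C. Viability was read by CellTiter-Glo luminescence. Media-only wells were set as complete cell-killing and DMSO as no toxicity.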
TGFb inhibitor – inhibitors of TGF-b signaling. HepG2 CAGA-GFP TGF-b/SMAD3 reporter, GFP fluorescence, 18 h; TGF-beta stimulated, 500 pg/mL final. Potency, µM (series often up to 46.1 µM), usual class: inhibitors. 410,000 tested, 1.2% active. AID 588855; also: nearly all actives have a fitted effect of over 65% in size
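HEPG2 CAGA-GFP reporter cells (1000/well, DMEM with 1% FBS) received compounds, then recombinant TGF-beta at 500 pg/mL final for 18 hours at 37 degrees C. Per-cell GFP summed per well was normalised to unstimulated and stimulated DMSO controls before curve fitting.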
HT1080NT lethal – kills 2HG-producing HT-1080-NT fibrosarcoma cells. 360,000 tested, 1.6% active. AID 686970. HT-1080-NT fibrosarcoma viability, CellTiter-Glo ATP luminescence, 48 h. Potency, µM (highest dose often 46.1 µM), actives largely listed as cytotoxic;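 also: NT is the 2HG producing partner of a matched IDH1 knockdown line; nearly all actives have a fitted effect of over 55% in size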
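Compounds were tested in concentration-response format on HT-1080-NT cells for 48 hours at 37 degrees C. Cell viability came from CellTiter-Glo luminescence; curves were classified by r2, response magnitude and activity.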
TGFb CAGA inh – TGF-b pathway inhibition, cherry-pick retest. shares compounds with TGFb inhibitor. HepG2 CAGA-GFP TGF-b reporter, GFP fluorescence, 18 h; cells stimulated with TGF-beta, 500 pg/mL. 1,600 tested, 63% active. Potency, µM (highest dose often 46.1 µM), usual class: inhibitors; also: nearly all actives have a fitted effect of over 65% in size
HepG2 tox-2 – HepG2 cytotoxicity, TGF-b inhibitor counterscreen; shares compounds with TGFb inhibitor; HepG2 CAGA-GFP viability, ATP luminescence, 18 h; cells stimulated with TGF-beta, 500 pg/mL; Potency, µM (highest dose often 46.1 µM), hits mostly inhibitors; 1,600 tested, 27% active; AID 720535; also: nearly all actives have a fitted effect of over 70% in size
TGFb CCL64 inh – orthogonal confirmation of TGF-b inhibitors in CCL64 cells | AID 720536 | shares compounds with TGFb inhibitor | Potency, µM (titrated, usually from 46.1 µM), actives largely listed as inhibitors | CCL64 CAGA-GFP reporter, TGF-b stimulated, GFP fluorescence, 18 h | 1,600 tested, 41% active; also: nearly all actives have a fitted effect of over 65% in size
COP TGFb inh – TGF-b inhibition validated with COP promoter; shares compounds with TGFb inhibitor; HepG2 COP-GFP TGF-b reporter, GFP fluorescence, 18 h; cells stimulated by added recombinant TGF-beta; Potency, µM (highest dose often 46.1 µM), usual class: inhibitors; 1,600 tested, 3% active; also: nearly all actives have a fitted effect of over 70% in size
Each line names hits and unclear results; the compound was inactive in the other large screens (follow-up assays come after a bar, where shown). In the library only some 17% were active in any assay of this set; here they are far more common. Calls follow the shape of the dose curve; as a rule, active = well fitted curve in the direction sought with a large enough effect; inconclusive = small, poorly fitted or top-dose-only effect, or another doubt; inactive = no such curve, though single readings can be large; an effect the other way counts as inactive or inconclusive.

CCCc1cc(-c2[nH]ncc2-c2ccc(C(=O)OCC)o2)c(O)cc1O	TDP1 cell CPT inconclusive, HT1080 IDH1KD tx inconclusive, TDP1 cell noCPT inconclusive, HepG2 tox-1 20µM, TGFb inhibitor 10µM, HT1080NT lethal inconclusive | TGFb CAGA inh inactive | HepG2 tox-2 inactive | TGFb CCL64 inh inconclusive | COP TGFb inh inactive
CC1CCC(NC(=O)CCN2C(=O)C3CC=CCC3C2=O)CC1 (stereo unspecified)	none
Cc1cc(C)c(C(=O)NC2CCCc3c2cnn3-c2ccc(C)c(C)c2)c(=O)[nH]1 (stereo unspecified)	none
COc1cc2c(cc1OC)C(C)N(C(=O)c1cc3c(C)cc(C)cc3[nH]1)CC2 (stereo unspecified)	TDP1 cell CPT 16.4µM, HT1080 IDH1KD tx 6.51µM, TDP1 cell noCPT 16.4µM, TGFb inhibitor 11.2µM, HT1080NT lethal inconclusive | TGFb CAGA inh 16.4µM | HepG2 tox-2 14.6µM | TGFb CCL64 inh inconclusive | COP TGFb inh inactive
O=C(C1CCC(=O)N(C2CCCCCC2)C1)N1CCN(c2ccccc2Cl)CC1 (stereo unspecified)	TDP1 cell CPT inconclusive, TDP1 cell noCPT 20.6µM, TGFb inhibitor 7.08µM, HT1080NT lethal inconclusive | TGFb CAGA inh inactive | HepG2 tox-2 inactive | TGFb CCL64 inh inconclusive | COP TGFb inh inactive
C=CCNc1oc(/C=C/c2ccccc2)nc1C#N	HT1080 IDH1KD tx inconclusive, TGFb inhibitor inconclusive
O=C(Nc1cc(Sc2ccccn2)cc([N+](=O)[O-])c1)c1ccc(Cl)cc1	TDP1 cell CPT inconclusive, HT1080 IDH1KD tx inconclusive, TDP1 cell noCPT 23.1µM, TGFb inhibitor 14.1µM, HT1080NT lethal inconclusive | TGFb CAGA inh 11.6µM | HepG2 tox-2 inactive | TGFb CCL64 inh 10.3µM | COP TGFb inh inactive
CN(C)c1ncnc2c1ccn2C1OC(CO)C(O)C1O (stereo unspecified)	TDP1 cell CPT 3.26µM, HT1080 IDH1KD tx 2.59µM, TDP1 cell noCPT 8.2µM, HepG2 tox-1 0.126µM, TGFb inhibitor 0.224µM, HT1080NT lethal 4.11µM | TGFb CAGA inh 0.231µM | HepG2 tox-2 1.3µM | TGFb CCL64 inh 6.51µM | COP TGFb inh inactive
COc1ccc(N(C(=O)CCl)C(C(=O)NC2CCCCC2)c2cccnc2)cc1 (stereo unspecified)	TDP1 cell CPT 3.26µM, HT1080 IDH1KD tx 5.8µM, TDP1 cell noCPT 2.31µM, HepG2 tox-1 11.2µM, TGFb inhibitor 8.91µM, HT1080NT lethal 7.31µM | TGFb CAGA inh 7.31µM | HepG2 tox-2 11.6µM | TGFb CCL64 inh 9.2µM | COP TGFb inh inconclusive
Nc1[nH]n2c(=O)cc(-c3ccccc3)nc2c1N=Nc1ccc(S(N)(=O)=O)cc1	none
FC(F)(F)c1nc2ccccc2n2c(-c3ccc(Cl)cc3)nnc12	TDP1 cell CPT 7.31µM, HT1080 IDH1KD tx 4.61µM, TDP1 cell noCPT 11.6µM, TGFb inhibitor 4.47µM, HT1080NT lethal 5.8µM | TGFb CAGA inh 5.17µM | HepG2 tox-2 inconclusive | TGFb CCL64 inh inactive | COP TGFb inh inactive
CCN(CC)C(=O)[C@H]1C[C@H](CC(=O)NCc2cccc(C(F)(F)F)c2)C(=O)N2CCc3c([nH]c4cc(-c5ccco5)ccc34)[C@]12C	TDP1 cell CPT inconclusive, HT1080 IDH1KD tx inconclusive, TDP1 cell noCPT inconclusive, TGFb inhibitor 10µM, HT1080NT lethal inconclusive | TGFb CAGA inh 9.2µM | HepG2 tox-2 16.4µM | TGFb CCL64 inh 11.6µM | COP TGFb inh inactive
CCCC(=O)OCC(=O)Nc1ccc2c(c1)OCO2	none
COc1ccc(NC(=O)C2(C)CCN2CCOc2ccccc2)cc1OC (stereo unspecified)	TDP1 cell CPT inconclusive, TDP1 cell noCPT inconclusive
O=C(N/N=C/c1ccc(OC(F)F)cc1OC(F)F)NC1CCCCC1	TDP1 cell CPT inconclusive, TDP1 cell noCPT inconclusive, TGFb inhibitor inconclusive
O=C(c1ccco1)N1CCN(C(=O)C23CC4CC(CC(C4)C2)C3)CC1	TDP1 cell CPT inconclusive, TDP1 cell noCPT inconclusive
O=C(CSc1nc(N2CCCCC2)nc(N2CCCCC2)n1)N1CCN(c2ccccc2)CC1	TDP1 cell CPT 23.1µM, TDP1 cell noCPT 16.4µM, TGFb inhibitor 6.31µM | TGFb CAGA inh 16.4µM | HepG2 tox-2 inactive | TGFb CCL64 inh inconclusive | COP TGFb inh inactive
Cc1cnc(C)c(-c2cc(F)cc3c2OC(CNC(=O)C2CCOC2)C3)n1 (stereo unspecified)	none (no result: HT1080 IDH1KD tx, HepG2 tox-1, TGFb inhibitor, HT1080NT lethal)
O=S(=O)(/C(=C\c1ccc(C(F)(F)F)cc1)c1nc2ccccc2[nH]1)c1ccccc1	TDP1 cell CPT 2.06µM, HT1080 IDH1KD tx 1.46µM, TDP1 cell noCPT 2.06µM, HepG2 tox-1 17.8µM, TGFb inhibitor 4.47µM, HT1080NT lethal 1.84µM | TGFb CAGA inh 2.91µM | HepG2 tox-2 2.59µM | TGFb CCL64 inh 3.26µM | COP TGFb inh inconclusive
C=CC(C)(C)c1c2c(c(O)c3c(=O)c4ccc(O)c(O)c4oc13)C=CC(C)(C)O2	none (no result: HT1080 IDH1KD tx, HepG2 tox-1, TGFb inhibitor, HT1080NT lethal)
CC(C)C[C@H](NC(=O)c1nc[nH]c1C(=O)N1CCN(c2ccccc2)CC1)C(=O)OC(C)(C)C	TDP1 cell CPT 20.6µM, TDP1 cell noCPT inconclusive, TGFb inhibitor inconclusive | TGFb CAGA inh inactive | HepG2 tox-2 inactive | TGFb CCL64 inh inactive | COP TGFb inh inactive
CCCSc1cc(NCCOC(C)=O)c([N+](=O)[O-])c2nonc12	TDP1 cell noCPT inconclusive
COc1ccc(CN(C)CC(=O)Nc2ccccc2C(=O)NC2CC2)cc1	TDP1 cell CPT inconclusive, TDP1 cell noCPT inconclusive
CCNC(=O)C1(C)CCCN(C(=O)/C=C/c2ccccc2)C1 (stereo unspecified)	HT1080NT lethal inconclusive

Bioassay records (PubChem)
